High-throughput results deposited in PubChem BioAssay by several laboratories.
HGIII-sPLA2 inh = Inhibits HGIII-sPLA2 liposome hydrolysis, primary screen; QFRET BODIPY PC-A2 liposome hydrolysis, fluorescence; inhibition, % at 12.2 µM; AID 743126; 0.56% of 370,000 active; Q9NZ20;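 active = inhibition above mean plus 3 SD of compounds lying within the high and low control bounds, cut at about 19% in these data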
Target sequence (Q9NZ20 whole entry, looked up): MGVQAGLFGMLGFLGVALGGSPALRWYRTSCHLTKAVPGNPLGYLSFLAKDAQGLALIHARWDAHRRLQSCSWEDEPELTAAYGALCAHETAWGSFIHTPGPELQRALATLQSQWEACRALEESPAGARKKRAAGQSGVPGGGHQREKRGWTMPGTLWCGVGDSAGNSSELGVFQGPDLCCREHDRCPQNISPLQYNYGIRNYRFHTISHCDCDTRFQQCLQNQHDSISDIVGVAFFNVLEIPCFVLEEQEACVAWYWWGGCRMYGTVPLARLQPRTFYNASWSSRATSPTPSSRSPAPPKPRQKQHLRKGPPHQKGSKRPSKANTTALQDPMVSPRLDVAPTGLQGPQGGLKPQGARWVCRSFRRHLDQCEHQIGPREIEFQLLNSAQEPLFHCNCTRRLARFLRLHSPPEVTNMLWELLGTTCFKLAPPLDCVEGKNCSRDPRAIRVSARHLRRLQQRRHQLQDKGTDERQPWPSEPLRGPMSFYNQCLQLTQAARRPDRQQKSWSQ
SUMO HTRF inh = blocks human SUMOylation mediated by UBC9 | 0.36% of 290,000 active | HTRF SUMOylation assay, SAE1/SAE2 + UBC9, in vitro | inhibition, % at 35 µM | P63279; in the data active = inhibition above about 50%, passing the limit was not always enough
UBC13 polyUb = blocks human UBC13 polyubiquitin chain formation; 0.47% of 330,000 active; AID 485273; inhibition, % at 20 µM; TR-FRET; P61088; in the data active = inhibition above about 45%, passing the limit was not always enough
NR3A LBD binder = modulators (binders) of human NR3A ligand-binding domain; Tm shift relative to glycine control, % at 25 µM; NR3A LBD differential scanning fluorimetry, Tm shift; 0% = protein alone, 100% = glycine-bound protein; 2.5% of 340,000 active;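 active = melting temperature shift of at least 10% of the positive control shift, at one fixed dose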
Hits are given with their value; i = inactive; nt = no result shown; ! = not active in a repeat. A selection: hits, their analogues and other compounds. The true share with any hit is near 3.3%.

SMILES | HGIII-sPLA2 inh | SUMO HTRF inh | UBC13 polyUb | NR3A LBD binder
O=C(CC1SC(=Nc2ccccc2)N(Cc2ccccn2)C1=O)Nc1ccc(Br)cc1 (configuration not stated) | i | i | i | 12
Cc1ccc(C(=O)/C=C/c2c[nH]c3ccccc23)cc1 | i | i | i | 28.3
CCCC(=O)N1CCC[C@]2(CC[C@@H](CCC#N)O2)C1 | i | nt | nt | nt
Cc1cc(NC(=O)/C=C/c2ccccc2Cl)no1 | i | i | i | i
Cc1ccc(CCNC(=O)C2CCC(CNc3c(N4CCC(C)CC4)c(=O)c3=O)CC2)cc1 (configuration not stated) | i | i | i | i
CCOC(=O)/C(C#N)=C1\Nc2ccccc2N=C1N(CC(C)C)CC(C)C | i | i | i | i
Cc1ccc(NC(=O)c2ccc(NCCc3ccccc3)c([N+](=O)[O-])c2)cc1F | i | i | i | i
O=C(NCc1ccc(Cl)cc1)C1CCC(=O)N(C2CCCCCC2)C1 (configuration not stated) | i | i | i | 10
COc1ccc(-c2nnc(SCc3cccc(F)c3)n2-c2ccccc2)cc1 | i | nt | nt | nt
CCC(=O)Nc1nnc(SCC(=O)c2ccc3c(c2)Cc2ccccc2-3)s1 | i | i | i | 11.3
COc1cc(NC(=O)CSc2nc3ccccc3c(=O)n2C)ccc1NC(=O)c1ccco1 | i | i | i | 13
c1ccc2sc(-c3ccncc3)nc2c1 | i | i | i | i
COc1ccc(C2CC(c3ccncc3)=NN2c2ccc(S(N)(=O)=O)cc2)cc1 (configuration not stated) | i | nt | nt | i
Nc1ccc2c3c(cccc13)C(=O)N(c1ccccc1)C2=O | i | i | nt | i
CCn1c(SCC(=O)Nc2ccccc2-c2ccccc2)nnc1-c1ccc(C)cc1 | i | nt | nt | nt
Cc1ccc(C)c(OCC(=O)N(C)CC(=O)Nc2ccc(Cl)c(C(F)(F)F)c2)c1 | i | nt | i | 12
CCCCOc1cccc(C(=O)NC(=S)Nc2cccc(C(F)(F)F)c2)c1 | i | i | i | 12
CC(=O)OCCCN1CCC2(CCC(c3ccccc3)CC2)C1=O (configuration not stated) | i | nt | nt | nt
O=C1Nc2ccc(Br)cc2C12NNc1ccccc1O2 (configuration not stated) | i | i | i | 25
O=C1/C(=C/c2ccco2)Oc2c1ccc(O)c2CN1CCCCC1 | i | 61 | i | i
Cc1ccc(NC(=O)CCNS(=O)(=O)c2cc(Br)cnc2N)cc1Cl | i | i | i | 30
c1ccc(-c2nnc3sc(C4CCCCC4)nn23)cc1 | i | nt | nt | nt
CCOc1ccc(C(=O)NC(=S)Nc2cccc(NC(=O)c3ccco3)c2)cc1[N+](=O)[O-] | i | i | i | 16
Cc1ccc(/C=N/NC(=O)c2nnn(-c3nonc3N)c2CSc2ccccc2)cc1 | i | i | i | 40.5
CC(C)[C@H]1CN=C2N(CCNC(=O)CCC3CCCCC3)[C@H](Cc3ccc(O)cc3)CN21 | i | i | i | i
SMILES | HGIII-sPLA2 inh | SUMO HTRF inh | UBC13 polyUb | NR3A LBD binder
Cc1cnc(NC(=O)CSc2ccc(Cl)cc2)s1 | i | i | i | i
CCO[C@@H]1OC(C(=O)NCc2ccccc2)=C[C@H](c2ccccc2)[C@H]1CCCO | i | i | i | i
CCOC(=O)c1c(-c2ccc(C)cc2)csc1NC(=O)/C(C#N)=C/c1ccc(O)c(OC)c1 | i | i | nt | 20
O=C(CN1C(=O)COc2ccccc21)NCCCN1CCN(c2ccccc2F)CC1 | i | nt | i | i
O=C(NN=C1CCN(Cc2ccccc2)CC1)c1cc2ccccc2cc1O | i | 87 | i | i
COCCCN1C(=O)[C@H](CC(=O)NCc2cccs2)[C@]2(C(=O)OC)CCCCC=C12 | i | nt | nt | nt
COc1ccc(NS(=O)(=O)c2ccc3nc(COc4ccc5ccccc5c4)[nH]c3c2)cc1 | i | i | i | 25
CCOc1ccc(NC(=S)Nc2ccc(OCC)cc2)cc1 | i | i | i | i
CC(C)[C@H](NC(=O)OCc1ccccc1)C(=O)N[C@@H](Cc1ccccc1)C1(O)CN(C)C(C(=O)NCc2ccccn2)CO1 (some centres not stated) | i | nt | nt | nt
O=S(=O)(c1ccc(F)cc1)n1c(CN2CCOCC2)nc2ccccc21 | i | nt | nt | nt
CCc1ccc(/C=N/NC(=O)c2c[nH]c3ccccc23)s1 | i | i | i | 29.7
Oc1ccc(/C=C/c2ccc3ccccc3n2)cc1 | i | i | i | 19.1
O=C(CCc1ccccc1)N/N=C/c1cccc(O)c1 | i | i | i | i
CCOC(=O)/C(C#N)=C\c1ccc(O)c(OC)c1 | i | i | i | i
Oc1ccc(-c2nccc(-c3ccc(Cl)cc3)n2)cc1 | i | i | i | 56.7
